Screen size: about 3,700 compounds; fewer than 10 were called active. How the calls were made is not given here. Not all results are given here. Where only a bound is given, the exact number is not on record here.

The test is described as follows: NMR binding screen, influenza A RNA promoter, Kd (AID 1637). Conditions: NMR binding to influenza A RNA promoter.
Broadly, the Kd is a measure of binding affinity in units of concentration. `COc1ccc(S(=O)(=O)N2CCOCC2)cc1C(C)C`: the Kd was > 4 mM (inactive).

With `CS(=O)(=O)c1ccccc1C(=O)Nc1nccs1`, the Kd is > 4 mM (inactive).

Consider `COc1ccc(/C=C2\SC(N)=NC2=O)cc1`, for which the Kd is > 4 mM (inactive).

Take `COc1cc(/C=C2/NC(=S)NC2=O)cc(Cl)c1O`: the Kd was > 4 mM (inactive).

In the case of `CNS(=O)(=O)c1cccs1`, the Kd was > 4 mM (inactive).

`c1cc2n(c1)CCNC2c1ccncc1` (stereo unspecified): the Kd was > 4 mM (inactive).

With `NC(=S)CN1CCCC1=O`, the Kd is > 4 mM (inactive).

Take `NC(=O)NC1C=CS(=O)(=O)C1` (stereo unspecified): the Kd was > 4 mM (inactive).

As to `CC1=NN2C(=N)/C(=C\c3cccs3)C(=O)N=C2S1`, the Kd is > 4 mM (inactive).

`CCc1cc2c(SCC(=O)O)ncnc2s1`: the Kd was > 4 mM (inactive).

With `CC(C)=NNC(=O)C(=O)NC(C)(C)C`, the Kd was > 4 mM (inactive).

Take `Cn1c(O)c(/C=C2\C=CC=N2)c(=O)[nH]c1=O`: the Kd was > 4 mM (inactive).

For the compound `NC(C(=O)O)C(O)c1ccccc1` (stereo unspecified), the Kd is > 4 mM (inactive).

As for `COC[C@]12CN(C=O)C3[C@@H]4[C@H](OC)C1[C@]3(C1CC3(O)C(OC)C(O)C4(OC(C)=O)C1C3OC(=O)c1ccccc1)[C@@H](OC)C[C@H]2O` (stereo partly specified), the Kd is > 4 mM (inactive).

Take `CCCC(=O)N1CCSCC1`: the Kd was > 4 mM (inactive).

On to `COc1cccc(N2CCNCC2)c1`, for which the Kd is > 4 mM (inactive).

For `C=C(C)[C@@H]1CC[C@]2(CO)CC[C@]3(C)[C@H](CCC4[C@@]5(C)CC[C@H](O)C(C)(C)C5CC[C@]43C)C12` (stereo partly specified), the Kd is > 4 mM (inactive).

In the case of `O=C(O)C1NCCc2ccccc21` (stereo unspecified), the Kd was > 4 mM (inactive).

For `Cc1nn(C)c(Cl)c1C(O)c1c(C)nn(C)c1Cl`, the Kd is > 4 mM (inactive).

In the case of `NC1CS(=O)(=O)CC1O` (stereo unspecified), the Kd was > 4 mM (inactive).

On to `NC(=O)CC(=O)NC12CC3CC(CC(C3)C1)C2`, for which the Kd was > 4 mM (inactive).

As for `C=C1CCC2[C@](C)(CO)[C@H](O)CC[C@@]2(C)[C@@H]1C/C=C1/C(=O)OC[C@H]1O` (stereo partly specified), the Kd is > 4 mM (inactive).

With `CC(C)(C)NC(=O)CN1C(=O)c2ccccc2S1(=O)=O`, the Kd was > 4 mM (inactive).

In the case of `CCCCN1C(=O)C2CC/C(=N/O)CC2C1=O` (stereo unspecified), the Kd was > 4 mM (inactive).

Consider `CNC(=O)c1cc(C)c(-c2ccccc2)s1`, for which the Kd was > 4 mM (inactive).

Take `NCc1c[nH]c2ccccc12`: the Kd is > 4 mM (inactive).

For the compound `COc1ccc(NC2=NCC(C)S2)cc1` (stereo unspecified), the Kd was > 4 mM (inactive).

Consider `Cc1ccn(S(=O)(=O)c2ccc(F)cc2)n1`, for which the Kd was > 4 mM (inactive).

For `CC1=C/C(=C\c2c(O)[nH]c(=O)[nH]c2=O)C(C)=N1`, the Kd was > 4 mM (inactive).

With `O=C(CNC(=O)c1ccc(F)cc1)NC1=NCCS1`, the Kd is > 4 mM (inactive).

For `COC(=O)c1nc(-c2ccccc2)oc1N(C)C`, the Kd was > 4 mM (inactive).

As for `NC(=O)CSc1ccc(Br)cc1`, the Kd is > 4 mM (inactive).

As for `CCN=Cc1c(O)n(-c2ccccc2C)c(=O)[nH]c1=O`, the Kd was > 4 mM (inactive).

As to `NCc1ccc(-c2ccccn2)s1`, the Kd is > 4 mM (inactive).

As for `Cc1ccccc1NC(=O)C1CC(=O)N=C(N)S1` (stereo unspecified), the Kd was > 4 mM (inactive).

Turning to `O=c1c2ccccc2oc2ccc(O)cc12`, the Kd is > 4 mM (inactive).

Turning to `CSc1ccc(C(=S)N2CCN(C)CC2)cc1`, the Kd was > 4 mM (inactive).

Take `CC(=O)Nc1ccc(S(=O)(=O)N(C)C)cc1`: the Kd was > 4 mM (inactive).

As to `NC(=O)C1CCN(C(=O)c2ccccc2)CC1`, the Kd is > 4 mM (inactive).

With `Nc1ccc2nsnc2c1`, the Kd is > 4 mM (inactive).

`COc1nc(N2CCOCC2)nc(N)c1[N+](=O)[O-]`: the Kd is > 4 mM (inactive).

As to `Nc1cccc(NC(=O)c2cccs2)c1`, the Kd was > 4 mM (inactive).

`Cc1ccccc1C(=O)Nn1cnnc1`: the Kd was > 4 mM (inactive).

On to `Nc1cc(=O)[nH]c(SCC(=O)Nc2nccs2)n1`, for which the Kd was > 4 mM (inactive).

As to `COCCn1c(C)cc(O)cc1=O`, the Kd is > 4 mM (inactive).

As to `O=C(Nc1cccc2cccnc12)c1cccnc1`, the Kd is > 4 mM (inactive).

In the case of `Nc1ccc(-n2cccc2)cc1`, the Kd is > 4 mM (inactive).

Take `Nc1ncnc(NCc2cccnc2)c1[N+](=O)[O-]`: the Kd is > 4 mM (inactive).

As for `COc1cc(OC)c2c(=O)c(OC)c(-c3ccc(OC)c(OC)c3)oc2c1`, the Kd was > 4 mM (inactive).

`CCOC(=O)C1CCNCC1`: the Kd is > 4 mM (inactive).

`Cc1cccc(N2C(=O)CC(=O)NC2=O)c1`: the Kd was > 4 mM (inactive).

Source of the values: PubChem BioAssay AID1637 (Sanford-Burnham Center for Chemical Genomics, 2009).
